# PAFAH1B2 inh = PAFAH1B2 enzyme inhibitors, primary screen, biochemical, fluorescence polarization, human; inhibition, % at 3.39 µM; recombinant PAFAH1B2, FP-rhodamine activity probe; AID 492953, 2010; hit rate 1.2% among 340,000; Platelet-activating factor acetylhydrolase IB subunit alpha2 (Homo sapiens), P68402;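 active means inhibition above the mean of all tested compounds plus 3 SD, cut at about 24% in these data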;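 further: 0% = enzyme with DMSO and 100% = wells lacking PAFAH1B2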
# Target sequence (P68402 whole entry, looked up): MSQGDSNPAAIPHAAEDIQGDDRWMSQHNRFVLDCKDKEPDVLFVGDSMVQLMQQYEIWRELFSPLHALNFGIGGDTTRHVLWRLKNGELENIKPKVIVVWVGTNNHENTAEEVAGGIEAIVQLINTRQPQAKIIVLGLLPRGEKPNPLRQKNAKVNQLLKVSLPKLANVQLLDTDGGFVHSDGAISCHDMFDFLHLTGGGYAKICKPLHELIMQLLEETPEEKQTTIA
# EBNA-1 inhibitor = EBNA-1 DNA-binding inhibitors, primary screen, biochemical, fluorescence polarization | inhibition, % at 14.8 µM | hit rate 0.34% among 300,000 | AID 1950, 2009; in the data active means inhibition above about 28%
# PAFAH2 FP inh = PAFAH2 enzyme inhibitors, primary screen, biochemical, fluorescence polarization, human | Platelet-activating factor acetylhydrolase 2, cytoplasmic (Homo sapiens), Q99487 | recombinant PAFAH2, FP-rhodamine activity probe | inhibition, % at 3.39 µM | hit rate 0.99% among 340,000 | AID 492956, 2010;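 active means inhibition above the mean over all tested compounds plus 3 SD, cut at about 30% in these data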;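 further: inhibitors block probe labeling of enzyme so polarization drops; 0% = enzyme with DMSO and 100% = wells lacking PAFAH2 protein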
# ZTA counter = blocks Epstein-Barr virus ZTA, an EBNA-1 counter-screen; hit rate 0.15% among 320,000; inhibition, % at 11 µM; P03206; ZTA-DNA binding, fluorescence polarization; AID 2234; in the data active means inhibition above about 33%
# Target sequence (P03206 whole entry, looked up): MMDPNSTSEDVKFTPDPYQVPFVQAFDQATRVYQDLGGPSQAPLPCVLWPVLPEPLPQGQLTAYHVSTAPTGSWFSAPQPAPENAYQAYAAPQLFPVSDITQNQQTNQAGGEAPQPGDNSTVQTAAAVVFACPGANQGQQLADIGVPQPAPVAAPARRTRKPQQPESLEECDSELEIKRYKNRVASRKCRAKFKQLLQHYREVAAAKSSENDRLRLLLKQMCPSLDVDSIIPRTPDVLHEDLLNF
# rCAG RNA binder = binders of r(CAG) RNA repeats, primary screen, biochemical, fluorescence | r(CAG) RNA repeat, TO-PRO-1 dye displacement fluorescence | inhibition, % at 3 µM | hit rate 1.3% among 370,000 | AID 651821, 2012;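 active means inhibition above the plate cutoff, the mean of all test compounds on that plate plus 3 SD, cut at about 35% in these data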;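 further: 0% = DMSO alone and 100% = 100 µM mitoxantrone as full dye displacement; higher means more dye released from RNA so lower well fluorescence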
# PAFAH1B3 FP inh = PAFAH1B3 enzyme inhibitors, primary screen, biochemical, fluorescence polarization, human; Platelet-activating factor acetylhydrolase IB subunit alpha1 (Homo sapiens), Q15102; recombinant PAFAH1B3, FP-rhodamine probe; inhibition, % at 3.39 µM; hit rate 0.28% among 340,000; AID 492972, 2010;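 active means inhibition above the screen-wide average of all tested compounds plus 3 SD, cut at about 25% in these data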;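 further: 0% = enzyme with DMSO only and 100% = wells lacking PAFAH1B3 protein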
# Active calls of the source: *; · = no result shown; + = active, no number. A selection: hits, their analogues and other compounds. The true share with any hit is near 2.9%.
SMILES,PAFAH1B2 inh,EBNA-1 inhibitor,PAFAH2 FP inh,ZTA counter,rCAG RNA binder,PAFAH1B3 FP inh
CC1CCN(c2ccccc2NC(=O)c2cc([N+](=O)[O-])ccc2N2CCOCC2)CC1,26.9*,1.9,-3.7,-11.5,-4.7,3.8
Cc1cc(C)nc(N2CCC(C(=O)N(C)CCc3ccccn3)CC2)n1,·,·,·,·,-0.2,·
O=S1(=O)c2ccc(N3CCSCC3)cc2Oc2ccccc2CN1Cc1cn(Cc2cccc(F)c2)nn1,·,·,·,·,14.8,·
Cc1[nH]n(C(N)=S)c(=O)c1C(c1ccccc1)C(C#N)C#N (stereo unspecified),-0.1,-3.9,2.0,10.7,3.5,-3.6
O=C(N/N=C/c1c(O)ccc2ccccc12)c1ccc(Br)o1,12.3,5.3,14.2,-2.0,8.8,35.0*
O=C(O)C1CCCN(S(=O)(=O)Cc2ccccc2)C1 (stereo unspecified),7.0,·,5.5,·,-0.7,0.1
COc1ccc(S[C@]2(C(=O)N3CCCC3)CC(=O)N(c3ccc4c(ccn4C)c3)[C@@H]2c2ccc(OC)cc2)cc1,·,·,·,·,15.4,·
O=C1NC(=O)/C(=C/c2ccccc2Oc2ccc(Cl)cc2)S1,28.4*,6.0,0.4,-2.1,19.1,-0.1
CCOc1ccc(-n2c(SCC(=O)Nc3cccc4ccccc34)nnc2-c2ccccc2)cc1,·,·,·,·,4.4,·
O=C(CSc1ccccc1)NC(=O)NCc1ccccc1,32.0*,4.8,4.8,11.5,-3.7,1.8
CCn1c(SCC(N)=O)nc2c(c1=O)C1(CCCC1)Cc1ccccc1-2,31.0*,-5.5,7.5,2.3,-7.6,-2.5
CC(C)(C)c1ccc(-c2nnc3n2N=C(c2ccc(-c4ccccc4)cc2)CS3)cc1,·,·,·,·,6.2,·
CN(CC(=O)Nc1ccccc1Br)C(=O)c1cc([N+](=O)[O-])ccc1N1CCOCC1,175.5*,-1.5,138.9*,-6.6,1.7,+
NC(=O)CSc1nc2c(c(=O)n1-c1ccccc1)C1(CCCCC1)Cc1ccccc1-2,4.2,-0.2,-3.2,-6.4,4.0,3.9
CCOc1ccc(NS(=O)(=O)c2ccc(N)cc2)cc1,7.5,1.6,16.7,-1.7,-0.1,11.6
CCN(CC)c1ccc(C(=O)OCC(=O)NC2CCCCC2C)cc1 (stereo unspecified),-3.1,0.4,86.5*,1.8,-4.3,5.4
Cc1ccc2c(c1)C=CC(C)N2C(=O)c1ccccc1 (stereo unspecified),31.7*,0.5,3.6,-2.8,-9.1,2.8
CC(O)CNc1nc2ccccc2n1CC(=O)NCCc1ccc(Cl)cc1 (stereo unspecified),27.6*,-0.8,-0.3,5.0,5.8,1.1
NC(=O)c1ccc[n+](CC(=O)OCCC23CC4CC(CC(C4)C2)C3)c1,26.2*,5.3,-0.4,1.4,6.9,0.2
O=C(COC(=O)CCC(=O)c1cccs1)Nc1ccc(F)c(F)c1F,1.2,·,3.4,·,-4.5,2.7
C#CCOCCOCCOCCNc1nc(N2CCN(C(=O)CCCCCCCCCCNC(=O)[C@@H](CCC(=O)O)n3cc(CCCCCN)nn3)CC2)nc(N2CCN(C(=O)CCCCCCCCCCNC(=O)[C@H](CO)n3cc(CCCSC)nn3)CC2)n1,-4.5,1.9,-3.8,-31.8,·,-2.2
COc1ccc(NC(=O)NCCCN2CCCC2=O)cc1,-0.5,11.5,0.5,1.9,1.5,7.7
Cn1ccc(C(=O)OCC(=O)Nc2cccc3ccccc23)n1,-3.2,-3.7,50.1*,0.5,-2.0,13.3
CCOC(=O)CN1C(=O)CSc2ccccc21,-4.0,2.8,5.0,7.7,1.4,12.0
CC1NC(=O)c2cccnc2-n2c1nc1cc(F)c(F)cc1c2=O (stereo unspecified),·,·,·,·,-0.7,·
SMILES,PAFAH1B2 inh,EBNA-1 inhibitor,PAFAH2 FP inh,ZTA counter,rCAG RNA binder,PAFAH1B3 FP inh
Nc1c(C(=O)Nc2nccs2)sc2nc(-c3cccs3)cc(C(F)(F)F)c12,-1.8,-10.2,4.1,-1.4,10.8,1.1
CCC(C)CCCCCCCCCCC(=O)O (stereo unspecified),48.4*,-2.9,8.7,7.4,18.4,13.6
Cc1c(CC(=O)O)c(=O)oc2c(C)c(OCc3ccc(F)cc3F)ccc12,4.2,6.2,-2.1,4.1,6.6,7.9
Cc1[nH]n(-c2ccccc2)c(=O)c1C(C[N+](=O)[O-])c1ccc(Br)cc1 (stereo unspecified),35.0*,5.9,6.8,-1.4,10.8,23.1
O=C(O)CCC(=O)Nc1ccc(S(=O)(=O)Nc2nccs2)cc1,6.1,8.2,-4.0,6.6,5.1,-1.7
CCOC(=O)[C@]12CCCC=C1N(Cc1ccccc1)C(=O)[C@H](CC(=O)NCCCN1CCCC1=O)C2,·,·,·,·,1.8,·
O=c1[nH]c(SCc2ccc(Cl)cc2)nc2ccccc12,26.3*,3.5,-2.0,17.6,2.9,12.2
O=C(N/N=C\c1c(O)ccc2ccccc12)c1ccc(O)cc1,20.7,-7.8,-14.0,3.1,23.4,41.3*
CC1CC(NC(=O)C2(C)CC2(Cl)Cl)CC(C)(C)C1 (stereo unspecified),26.0*,-2.5,-1.2,0.4,-0.5,1.6
COc1ccccc1-c1nc2c3ccccc3nc(=S)n2[nH]1,-2.3,-1.3,-2.9,-8.0,4.7,6.6
CCCCCCc1c(C)c2ccc(OCC(=O)N3CCC[C@H]3C(=O)O)c(C)c2oc1=O,4.0,-1.9,9.0,1.4,41.5*,13.5
COC(=O)[C@@]12CCCCC3=C1N(CCC3)C(=O)[C@H]2CC(=O)NCc1cccs1,·,·,·,·,-0.4,·
Cc1nnc(NC(=O)c2sc3nc(-c4cccs4)cc(C(F)(F)F)c3c2N)s1,1.7,12.1,14.7,9.1,42.1*,11.2
O=C(CN1CCN(S(=O)(=O)c2ccc(Cl)cc2)CC1)NC1CCCC1,28.7*,-5.2,2.4,-9.2,-8.0,6.5
COc1ccc(Sc2ccc(/C=C3\C(=O)NN(c4ccccc4)C3=O)o2)cc1,42.1*,-8.3,33.6*,6.6,25.6,14.9
COc1ccc(S(=O)(=O)Nc2cccc3ccc(O)cc23)cc1,-3.2,-8.7,-5.9,-3.6,8.4,6.4
Cc1ccccc1Nc1nnc(SCC(=O)c2c(N)n(C)c(=O)n(C)c2=O)s1,-3.8,-8.8,-4.0,-7.7,1.8,17.9
CCCCc1ccc(NC(=O)COC(=O)c2ccc3ncsc3c2)cc1,·,·,·,·,2.7,·
